Hits are enriched below; roughly 1.8% of the tested compounds scored in any of these assays.
EWS-Fli inh = blocks EWS/Fli oncoprotein-driven transcription; A673 NR0B1-luciferase reporter, viability-normalised; inhibition, % at 12.6 µM; 350,000 tested, 0.67% active; AID 651661;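 active = mean inhibition of at least 50% after viability correction, with every replicate also passing that limit; inconclusive = mean reaches 50% but only one of two replicates passes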;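 also: firefly luciferase signal divided by Alamar Blue viability fluorescence both relative to DMSO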
PAX8 inh HTS = lowers PAX8-driven luciferase in RMG-I cells; RMG-I TPO-luciferase reporter, SteadyGlo, 24 h; inhibition, % at 12.6 µM; 360,000 tested, 1.2% active; AID 652154;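 active = mean replicate inhibition at least 60% with every replicate also reaching 60%; inconclusive = only one of the two criteria is met; inactive = mean below 60% and not all replicates reaching 60%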;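 also: luciferase light reporting Pax8 driven TPO promoter activity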
CFTR F508del cor = CFTR F508del correction in bronchial cells. activity (quench increase), % at 7.58 µM. 350,000 tested, 0.36% active. CFBE cells, YFP halide quenching; stimulated with forskolin plus potentiator P3; % fluorescence drop versus neutral controls;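 active = mean added fluorescence quench of at least 8% versus neutral control, with both replicates also reaching 8%; inconclusive = only one of the mean or replicate conditions met; inactive = mean below 8% and not both replicates reaching 8%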;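 also: cells transiently co-express mutant CFTR-F508del with the halide-sensitive YFP; corrector assay measuring rescue of mutant channel to the surface after 24 h compound exposure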
LGR2 inh = Drosophila LGR2 receptor signaling inhibition. HEK293 LGR2, CRE-luciferase, bursicon-stimulated, 4 h. inhibition, % at 9.99 µM. 380,000 tested, 0.35% active. AID 720647;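 active = drop in luminescence signal, shown as inhibition above about 50% in the replicate tests, limit read from the data, passing the limit was not always enough; inconclusive = probably only some replicates passing the limit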;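 also: agonist challenge used bursicon conditioned medium at about half maximal strength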
Large screens that a line does not name were inactive; ! = a repeat was not active.

O=C(Nc1ncc([N+](=O)[O-])s1)c1ccc2c(c1)OCO2	PAX8 inh HTS 75, LGR2 inh 91
O=C(CN1C(=O)NC2(CCCCC2)C1=O)Nc1ccc(F)cc1	none
C[C@H](CO)N1C[C@H](C)[C@H](CN(C)Cc2ccc(C(F)(F)F)cc2)OCCCC[C@H](C)Oc2ccc(NS(=O)(=O)c3ccccc3)cc2C1=O	PAX8 inh HTS 99
C[C@@H]1CN([C@H](C)CO)C(=O)c2cc(NS(=O)(=O)c3ccc(Cl)cc3)ccc2O[C@@H](C)CCCCO[C@H]1CN(C)S(=O)(=O)c1ccc(Cl)cc1	PAX8 inh HTS 94.7
COc1cccc(S(=O)(=O)Nc2ccc3c(c2)[C@@H]2C[C@H](CC(=O)NCc4ccc(Cl)cc4)O[C@@H](CO)[C@@H]2O3)c1	PAX8 inh HTS 62
C[C@H](CO)N1C[C@H](C)[C@@H](CN(C)Cc2ccccc2)OCCCC[C@H](C)Oc2ccc(NC(=O)Nc3ccc4c(c3)OCO4)cc2C1=O	EWS-Fli inh 63.7
COC(=O)[C@]12CCCCC=C1N(Cc1cccc3ccccc13)C(=O)[C@H](CC(=O)NCCC(C)C)C2	LGR2 inh 64.2
Cc1cc(S(=O)(=O)c2ccc(Cl)cc2)nc(S(=O)(=O)c2ccc(Cl)cc2)c1C#N	EWS-Fli inh 64.2, PAX8 inh HTS 83.3
C[C@@H]1CN([C@@H](C)CO)C(=O)Cc2cc(NS(=O)(=O)c3cn(C)cn3)ccc2O[C@H]1CN(C)CC1CC1	none (no result: PAX8 inh HTS)
CC1CC(Nc2ccccc2)c2ccccc2N1C(=O)c1ccccc1F (configuration not stated)	EWS-Fli inh 62.6
CCC(NC(=O)c1oc2ccccc2c1COC)c1ccc(OC)cc1 (configuration not stated)	none
Cc1cc2ncc(-c3ncc(C(F)(F)F)cc3Cl)cn2n1	EWS-Fli inh 54 (no result: PAX8 inh HTS, LGR2 inh)
COC(=O)C1=C(C)NC2=C(C(=O)c3ccccc32)C1c1cccc(OC)c1 (configuration not stated)	none (no result: LGR2 inh)
O=C(CN1CCOCC1)Nc1ccc(F)cc1	none
CSc1ccccc1NC(=O)COC(=O)CCC(=O)c1ccc(F)cc1	CFTR F508del cor 8.1 (no result: PAX8 inh HTS)
COC(=O)C1=C(C)N(Cc2cccc(C(F)(F)F)c2)C(=NCc2ccc(C(F)(F)F)cc2)NC1c1ccccc1 (configuration not stated)	EWS-Fli inh 51.6
COc1ccc(-c2cc(=O)c3cc(OC)ccc3o2)cc1	EWS-Fli inh 52 (no result: PAX8 inh HTS)
COc1ccc(N(CC(=O)NCC2CCCO2)S(=O)(=O)c2ccc(C)cc2)cc1OC (configuration not stated)	none (no result: EWS-Fli inh, CFTR F508del cor, LGR2 inh)
CC1(C)CC[C@]2(C(=O)O)CC[C@]3(C)C(=CC[C@@H]4[C@@]5(C)CC[C@H](O[C@@H]6O[C@H](C(=O)O)[C@@H](O)[C@H](O[C@@H]7OC[C@H](O)[C@H](O)[C@H]7O)[C@H]6O)C(C)(C)[C@@H]5CC[C@]43C)[C@@H]2C1	EWS-Fli inh inconclusive, PAX8 inh HTS 101, LGR2 inh inconclusive
O=C(C1CC1)N1CC(=O)N2[C@H](C1)[C@H](c1ccc(C#Cc3cccc(F)c3)cc1)[C@@H]2CO	PAX8 inh HTS 69
COC(=O)CNc1cc(S(=O)(=O)N2CCCCC2)ccc1Oc1cccc(C)c1	none
COc1cc2c(C#CCCO)c(-c3ccsc3)oc(=O)c2cc1OC	CFTR F508del cor 13.7
O=C(O)COc1ccc(-c2nccc(-c3ccccn3)n2)cc1	EWS-Fli inh 53.2
Fc1ccc(-n2cc(-c3ccccc3)c3c(N4CCOCC4)ncnc32)cc1	none
Cc1cc(NC(=O)c2ccc(Cl)c(S(=O)(=O)N3CCCCC3)c2)no1	none
CC(CN1C(C)CCCC1C)OC(=O)c1ccccc1Br (configuration not stated)	none
COc1cc(/C=C2\SC(=S)N(NC(=O)c3ccncc3)C2=O)ccc1O	CFTR F508del cor 13
C/C=C/c1ccc2c(c1)O[C@H](CN(C)Cc1cccnc1)[C@H](C)CN([C@H](C)CO)S2(=O)=O	none (no result: PAX8 inh HTS)
C[C@H](CO)N1C[C@H](C)[C@H](CN(C)Cc2cccc(C(=O)O)c2)Oc2ncc(/C=C/c3ccccc3)cc2C1=O	none
COc1cccc(S(=O)(=O)N2C[C@@H]3N[C@H](C2)C3c2ccc(-c3cccc(C)c3)cc2)c1 (some centres not stated)	EWS-Fli inh 55!, PAX8 inh HTS 69!, CFTR F508del cor 12!
CCOC(=O)Nc1ccc2c(c1)N(C(=O)CCN1CCOCC1)c1ccccc1S2	none
COC(=O)C1=C(C)N(Cc2ccc(C(F)(F)F)cc2)C(=NCc2ccccc2)NC1c1cccc(Cl)c1 (configuration not stated)	PAX8 inh HTS 99.6, LGR2 inh 53.0
C[C@@H]1CN([C@H](C)CO)C(=O)c2cc(NS(=O)(=O)c3ccccc3)ccc2O[C@H]1CN(C)Cc1ccc(C(=O)Nc2ccccc2N)cc1	none
CCOc1ccc(OCC(=O)Nc2cccc(S(=O)(=O)NC3=NCCC3)c2)cc1	none
C[C@@H]1CCCCO[C@H](CN(C)Cc2ccc(C(F)(F)F)cc2)[C@@H](C)CN([C@H](C)CO)C(=O)c2cc(NC(=O)Nc3ccc4c(c3)OCO4)ccc2O1	none
Cc1ccc(NC(=S)/C(C#N)=C2/Nc3ccccc3S2)cc1	PAX8 inh HTS 83.9
COc1ccc(CC(=O)N2CCC(Nc3nc4ccccc4n3Cc3ccc(F)cc3)CC2)cc1	none (no result: EWS-Fli inh, CFTR F508del cor, LGR2 inh)
CC(=O)c1ccc(N=Nc2c(C)[nH][nH]c2=O)cc1	none (no result: LGR2 inh)
COc1cccc(S(=O)(=O)Nc2ccc3c(c2)[C@H]2C[C@@H](CC(=O)NCc4ccc(Cl)cc4)O[C@H](CO)[C@H]2O3)c1	PAX8 inh HTS 63
C[C@@H]1CCCCO[C@H](CN(C)C(=O)CCC(F)(F)F)[C@H](C)CN([C@@H](C)CO)C(=O)c2cc(NC(=O)Nc3ccc4c(c3)OCO4)ccc2O1	PAX8 inh HTS 68.2
CCC1=C(OC(=O)N(CC)CC)N2C(=O)OC(=NCc3ccccc3)[C@]2(C)[C@H]2C1=CC[C@H]1C(=O)NC(=O)[C@H]12	none
COCc1cc(CN2CCCC2)c(O)c2ncccc12	none (no result: EWS-Fli inh, PAX8 inh HTS, CFTR F508del cor)
CC(C)c1nc2oc3c(NCCO)ncnc3c2c2c1COC(C)(C)C2	CFTR F508del cor 13
N#Cc1ccc(OCC(=O)Nc2ccc3[nH]c(=O)[nH]c3c2)cc1	none
COC(=O)C1=C(C)N(Cc2ccc(C(F)(F)F)cc2)C(=NCc2ccccc2)NC1c1ccccc1 (configuration not stated)	none
CCCOCCOC(=O)c1[nH]c2c(c1C)C(=O)CC(c1cc(OC)ccc1OC)C2 (configuration not stated)	EWS-Fli inh 56, CFTR F508del cor 9.6
CC=Cc1ccc2n(c1=O)C[C@@H]1[C@@H](CO)[C@H](C(=O)N3CCOCC3)[C@H]2N1CC1CCCC1 (mixture of isomers)	none (no result: PAX8 inh HTS, CFTR F508del cor)
COc1ccc(-c2cn3cc(C)ccc3n2)cc1OC	none (no result: EWS-Fli inh, CFTR F508del cor, LGR2 inh)
CCOc1ccc(C(=O)NC(=S)Nc2cccc(S(=O)(=O)NC3=NCCC3)c2)cc1	EWS-Fli inh 58.9
CSCCC(NS(=O)(=O)c1ccccc1F)C(=O)NCC(c1ccco1)N(C)C (configuration not stated)	none
Cc1ccccc1-c1ccc(C2[C@@H]3CN(C(=O)Cc4ccccc4)C[C@H]2N3)cc1 (some centres not stated)	EWS-Fli inh 55.8!
COc1ccc(CCC(=O)OCC(=O)Nc2sccc2C(N)=O)cc1OC	none
COC(=O)C1=C(C)N(Cc2cccc(C(F)(F)F)c2)C(=NCc2ccc(C(F)(F)F)cc2)NC1c1ccc(Cl)cc1 (configuration not stated)	LGR2 inh 55.1
O=C(Nc1cccc2ccccc12)c1csc([C@@H]2O[C@H](CO)[C@@H](O)[C@H]2O)n1	none
C[C@@H]1CCCCO[C@H](CN(C)Cc2ccccc2)[C@H](C)CN([C@H](C)CO)C(=O)c2cc(NS(=O)(=O)c3ccccc3)ccc2O1	none
COc1ccc(-c2cc(C(=O)Nc3cccc(S(=O)(=O)NCc4ccco4)c3)c3ccccc3n2)cc1OC	PAX8 inh HTS 69.6
COc1ccc(NC(=O)N2C[C@@H]3N[C@H](C2)C3c2ccc(-c3cccc(F)c3)cc2)cc1 (some centres not stated)	none
Nc1nc(Nc2ccccc2)sc1C(=O)c1ccccc1	LGR2 inh 71.0
Cc1ccc(N(Cc2cc(=O)[nH]c3ccccc23)C(=O)CCl)c(C)c1	EWS-Fli inh 67, PAX8 inh HTS 69

Screens from PubChem.
